Compound activity deposited in PubChem by National Center for Advancing Translational Sciences (NCATS).
USP1-UAF1 inh: Inhibitors of USP1/UAF1: Primary Screen; Potency, µM (titrated, usually from 57.1 µM), inactives show top-dose activity change, negative = inhibition, actives largely listed as inhibitors; recombinant USP1/UAF1, Ub-Rhodamine cleavage fluorescence; Ubiquitin carboxyl-terminal hydrolase 1 (Homo sapiens), O94782; 390,000 compounds, 0.23% hits; note: % is set by controls: 0 for no effect and ±100 for the full control effect; nearly all actives have a fitted effect of over 60% in size
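USP1/UAF1 complex at 1 nM was preincubated with compound for 15 min at room temperature, then Ub-Rho substrate (150nM final) was added. Fluorescence (480/540 nm) was read kinetically, 6 reads every 60 seconds.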
PLK1 PBD block: qHTS for Inhibitors of PLK1-PDB (polo-like kinase 1 - polo-box domain): Primary Screen; Plk1 PBD binding of FITC phosphopeptide, fluorescence polarization; Potency, µM, for the others: max response, negative = inhibition, most hits filed as inhibitors; 360,000 compounds, 2.8% hits; AID 720504, 2013; note: series mostly up to about 57 µM; % is set by controls: 0 for no effect and ±100 for the full control effect; nearly all actives have a fitted effect of over 65% in size
KAT2A inh: qHTS Assay for Inhibitors of GCN5L2; Potency, µM (highest dose often 58.9 µM), inactives show top-dose activity change, negative = inhibition, usual class: inhibitors; Histone acetyltransferase KAT2A (Homo sapiens), Q92830; 390,000 compounds, 0.21% hits; AID 504327, 2011; GCN5L2 HAT assay, ThioGlo1 CoA-SH fluorescence; note: % is set by controls: 0 for no effect and ±100 for the full control effect
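Fluorescence readout, Ex340nm/Em540nm: ThioGlo1 (50uM final) reacts with free CoA thiol released as 20nM GCN5L2 acetylates H3(1-25) peptide (75uM) using acetyl-CoA (70uM). Compound and enzyme sat 15 min beforehand; 20 min room-temperature reaction.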
VDR inh: Inhibitors of the vitamin D receptor (VDR): qHTS; Vitamin D3 receptor (Homo sapiens), P11473; 400,000 compounds, 0.93% hits; VDR-SRC2-3 peptide fluorescence polarization, 2 h; AID 504847, 2011; Potency, µM, for inactives: max response, negative = inhibition, usual class: inhibitors; note: % is set by controls: 0 for no effect and ±100 for the full control effect
Target sequence (P11473 whole entry, looked up): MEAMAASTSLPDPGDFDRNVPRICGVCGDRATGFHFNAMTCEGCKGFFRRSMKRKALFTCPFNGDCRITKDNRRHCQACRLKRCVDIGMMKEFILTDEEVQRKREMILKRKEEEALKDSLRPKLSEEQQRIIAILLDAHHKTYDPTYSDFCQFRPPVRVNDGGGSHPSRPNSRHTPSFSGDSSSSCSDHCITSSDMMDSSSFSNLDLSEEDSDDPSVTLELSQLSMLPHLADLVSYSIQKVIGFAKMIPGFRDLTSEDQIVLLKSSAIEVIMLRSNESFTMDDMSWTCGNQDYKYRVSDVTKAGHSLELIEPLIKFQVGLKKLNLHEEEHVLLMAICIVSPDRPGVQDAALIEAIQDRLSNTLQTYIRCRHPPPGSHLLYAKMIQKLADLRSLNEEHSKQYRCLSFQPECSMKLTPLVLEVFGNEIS
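VDR–SRC2-3 interaction, FP format. Cmpds 23 nl via pintool, brief spin, 2 h ambient incubation.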
PTAP TSG101 blk: qHTS Assay for Iinhibitors of HIV-1 Budding by Blocking the Interaction of PTAP/TSG101; Fluorescence polarization, FITC-PTAP peptide / Tsg101 binding; Potency, µM (titrated, usually from 115 µM), for inactives: at the highest dose activity change, negative = inhibition, hits mostly inhibitors; 340,000 tested, under 10 active; AID 493005, 2010; active = well fitted inhibition curve with a large enough effect in the main read-out, with a control signal flat, not every such curve was filed as active; inconclusive = small, poorly fitted or top-dose-only effect, or effect the other way, or a change in a side signal; inactive = no such curve, though single readings can be large or run the other way; note: % of control where 0% means no effect
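Steps: Tsg101 binding domain dispensed (10 uM final), compounds pinned in DMSO, FITC-labeled PTAP-motif peptide added (50 nM final); after 20 min binding at room temperature, polarization measured.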
* = called active by the depositor; ? = inconclusive; . = not tested or not shown; ! = repeats disagree. The list is not random: actives were taken first. Their share in the collection is about 3%. Unless noted, calls come from the whole dose curve; as a rule, active = well fitted curve in the direction sought with a large enough effect; inconclusive = small, poorly fitted or top-dose-only effect, or another doubt; inactive = no such curve, though single readings can be large; an effect the other way counts as inactive or inconclusive. Potency is the fitted concentration of half-maximal effect.

SMILES	USP1-UAF1 inh	PLK1 PBD block	KAT2A inh	VDR inh	PTAP TSG101 blk
COc1ccc(C(=O)c2no[n+]([O-])c2C(=O)c2ccc(OC)cc2)cc1	-15%	?	?	?	12%
O=C1N=C(N2CCOCC2)S/C1=C/c1ccc(-c2ccccc2Cl)o1	-15%	-22%	4%	-14%	-9%
CCNC(=O)c1ccc(CSc2ccc(Cl)cc2)cc1	-8%	27µM*	-1%	-17%	0%
COc1ccc(-c2cc(=O)oc3cc(OCC(=O)Nc4ccccn4)ccc23)cc1	-30%	3µM*	-6%	?	-3%
O=C(CCC1CCCN(C(=O)c2cncs2)C1)NCc1ccc(F)c(F)c1 (stereo unspecified)	-19%	30µM*	-4%	?	-5%
CCn1nnnc1SCC(=O)c1ccc2c(c1)OCCO2	-10%	-2%	-8%	-1%	-3%
O=C(NCc1ccc2c(c1)OCO2)c1ccccc1Cl	-10%	-4%	.	-15%	1%
O=C1c2cc(CO)cc(O)c2C(=O)c2c(O[C@@H]3OC(CO)[C@@H](O)[C@@H](O)[C@@H]3O)cccc21 (stereo partly specified)	-2%	-9%	.	-4%	4%
CCCCCCCCN=C(N)c1ccc(C(=O)OCC2CCCCC2)cc1	.	.	-9%	0%	.
COc1cccc(N2CCN(c3ccc4nnc(CCC(=O)Nc5cccc(C(C)=O)c5)n4n3)CC2)c1	?	21µM*	-5%	?	-3%
Cc1cc(C)cc(NC(=O)Cc2ccc(NC3=NC4CS(=O)(=O)CC4S3)cc2)c1 (stereo unspecified)	-10%	-4%	?	4%	0%
Cc1cc(F)ccc1NC(=O)CCc1c(C)nn(-c2ccc(N3CCCCC3)nn2)c1C	-20%	21µM*	-3%	-28%	1%
O=C(CSc1nnc(-c2ccccc2F)o1)NC(=O)Cc1ccccc1	-21%	2%	-2%	19%	-7%
O=c1c(-c2ccc(F)cc2)[n+]([O-])c2ccccc2n1OCc1ccccn1	-2%	21µM*	-4%	?	-4%
Cc1cc(C(=O)CCl)c(C)n1-c1ccon1	-22%	27µM*	-7%	2%	1%
Cc1ccc(/C=C2/C(=O)N(c3ccccc3)C(=S)N2C)o1	-8%	-28%	-7%	79µM*	-3%
CN/S(=N/S(=O)(=O)c1ccccc1)c1ccc(C)cc1 (stereo unspecified)	-6%	-6%	0%	0%	-1%
CCC(=O)N1CCc2cc(Br)cc(S(=O)(=O)NCCc3cccc(C)c3)c21	-28%	.	1%	-12%	.
CC(=O)N1c2ccc(S(=O)(=O)NCCC(=O)Nc3ccc(Cl)cc3)cc2CC1C (stereo unspecified)	0%	1%	.	.	.
CCOc1ccc(/C=C/c2[nH]c(=O)[nH]c(=O)c2[N+](=O)[O-])cc1	-10%	-6%	2%	?	-2%
COc1cc(/C=C/C(O)=C/C(=O)/C=C/c2ccc(O)cc2)ccc1O	28µM*	40%	-2%	1%	?
O=C(Cn1cc(S(=O)(=O)N2CCCC2)c(S(=O)(=O)N2CCCC2)c1)Nc1cccc(F)c1	-24%	.	5%	9%	.
Cc1cc(C)n(CC(=O)Nc2ccccc2)n1	-5%	21µM*	21%	0%	3%
Cc1ccc(Sc2ncnc3onc(C)c23)cc1	-4%	19µM*	1%	-19%	-8%
OC1COC(c2ccccc2)OC1C1OC(c2ccccc2)OCC1O (stereo unspecified)	-7%	-3%	.	-12%	1%
SMILES	USP1-UAF1 inh	PLK1 PBD block	KAT2A inh	VDR inh	PTAP TSG101 blk
Cn1c(=O)[nH]c(=O)c2c1nc([N+](=O)[O-])n2Cc1ccccc1	-19%	2.4µM*	-11%	?	-2%
O=C(CN1CCCC1)N/N=C/c1c(O)ccc2ccccc12	?	5%	1%	-17%	0%
Cc1ccc(CNC(=O)C(=O)NCCC2=CCCCC2)cc1	-9%	4%	1%	4%	1%
CCCc1nnc2n1N=C(c1ccc([N+](=O)[O-])cc1)CS2	-8%	0%	-1%	-6%	-6%
CN(C)S(=O)(=O)Nc1cc(Cl)cc(Cl)c1	?	30µM*	-9%	7%	-4%
CC(=O)c1cccc2c(O)c(C3=Nc4ccccc4C3=O)[nH]c12	?	?	-4%	56µM*	-6%
CCOC(=O)CC(=O)CSc1nc(-c2cccnc2)ccc1C#N	32µM*	-3%	-26%	5%	?
CCc1cc[n+](C2=C([O-])c3ccccc3C(=O)/C2=N\S(=O)(=O)c2cccs2)cc1	18µM*	?	-16%	2%	0%
CCOc1ccc(CNC(=O)c2nn(-c3ccc(OC)cc3)c(=O)c3c2c2ccccc2n3C)cc1	-23%	.	-6%	-12%	.
COc1cc(/C=N/NC(=O)CC#N)cc(Br)c1O	-11%	11µM*	-7%	?	0%
CCOC(=O)C1C(=O)CC(C)(O)C(C(=O)OCC)C1c1ccco1 (stereo unspecified)	16%	3.4µM*	2%	-21%	-4%
O=C(O)CCn1cc(/C=C/C(=O)c2ccc(Cl)cc2)c(-c2ccc(Br)cc2)n1	-19%	?	?	40µM*	-5%
CN(C)c1ccc(C=c2c3ccccc3n3c2c2c([n+]3C)CCCC2)cc1	-14%	-26%	.	43%	?
C#CCSC1=C(C#N)C(c2cccs2)C(C(=O)OCC)=C(C)N1 (stereo unspecified)	-11%	-23%	-2%	-10%	-7%
CCC(C)NC(=O)c1ccc2nc(-c3cccs3)c(-c3cccs3)nc2c1 (stereo unspecified)	.	.	.	-25%	.
O=C(CCCc1ccccc1)Nc1ccccc1[N+](=O)[O-]	-9%	3.4µM*	-8%	20µM*	0%
Cc1[nH]n(-c2ccccc2)c(=S)c1C=NCCCN=Cc1c(C)[nH]n(-c2ccccc2)c1=S	-23%	17µM*	18µM*	?	-4%
Cc1ccc(N=CC2=C(O)CC(c3ccc(Cl)cc3)CC2=O)cc1 (stereo unspecified)	-5%	-10%	1%	5%	-2%
S=c1[nH]nc(COc2ccccc2)n1/N=C/c1cccc(Br)c1	-18%	30µM*	-2%	-11%	-3%
COc1cc(C(=S)N2CCN(C(c3ccccc3)c3ccccc3)CC2)cc(OC)c1O	-23%	13µM*	-7%	?	-4%
O=c1c(-c2ccc(Cl)cc2)nc2cncnc2n1Cc1ccccc1Cl	.	.	-19%	-1%	.
Nc1ccc(/C=C/C(=O)c2cccs2)cc1	25µM*	40%	-3%	-13%	29%
CC1=CC(=O)c2ccccc2C1=O	?	-2%	3%	3.5µM*!	-4%
COC(=O)c1ccc(CN2CCCC(CCC(=O)NCc3ccc(C)o3)C2)cc1 (stereo unspecified)	?	24µM*	-5%	-1%	-3%
